The record followed here is PubChem BioAssay (NCI).

Test systems include HCT-15 colon; HT29 colon; SNB-75 CNS; SNB-19 CNS; U251 CNS; PC-3 prostate; SK-MEL-5 melanoma; UACC-62 melanoma; LOX IMVI melanoma; SK-MEL-28 melanoma; SK-MEL-2 melanoma; EKVX NSCLC; SN12C renal; UO-31 renal; TK-10 renal; ACHN renal; CAKI-1 renal; A498 renal; CCRF-CEM leukemia; MOLT-4 leukemia.
Assay in all cases: NCI-60 one-dose screen, 48 h (100 = growth as untreated, 0 = no growth, -100 = all killed)
Holding throughout (conditions): 10 µM unless noted

About 83,000 compounds went through this panel and 20% of them were active in at least one assay; those are over-represented in the sample as a whole.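 Assay: single dose, 48 h. Readout: percent growth (0 = no net growth; negative = cell death). Active: <10.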 Unmarked numbers belong to inactive results. Calls of active or inactive are those of the source.

Regarding `CC(=O)O[C@H]1CC[C@@]2(C)C(=CC[C@@H]3[C@@H]2CC[C@]2(C)C(Cl)=C(c4nc5ccc(Cl)cn5c4NC(C)(C)C)C[C@@H]32)C1`, the growth in the experiment on HCT-15 colon was 100%; with HT29 colon, 102%; in the experiment on SNB-75 CNS it was 76.4%; in the experiment on SNB-19 CNS it was 85.1%; in the experiment with U251 CNS, 88.5%; in the experiment on PC-3 prostate, 82.9%. Moreover, the growth with SK-MEL-5 melanoma was 95.2%; in the experiment with UACC-62 melanoma, 73.6%; in the experiment with LOX IMVI melanoma, 89.8%; in the experiment on SK-MEL-28 melanoma, 94.4%; with SK-MEL-2 melanoma, 99.9%; with EKVX NSCLC, 88.1%. Also, the growth was 97.7% with SN12C renal; 86.6% in the experiment with UO-31 renal; 89.3% in the experiment with TK-10 renal; 92.1% with ACHN renal; 65.1% in the experiment on CAKI-1 renal; 92.8% with A498 renal. The growth in the experiment with CCRF-CEM leukemia is 92.3%; with MOLT-4 leukemia, 101%.

In the case of `CCC(C)C(N)C(=O)NC(CC(C)C)C(=O)N1CCCC1C(=O)NC(Cc1c[nH]c2ccccc12)C(=O)NC(CCCCN)C(=O)NC(Cc1c[nH]c2ccccc12)C(=O)N1CCCC1C(=O)NC(Cc1c[nH]c2ccccc12)C(=O)NC(Cc1c[nH]c2ccccc12)C(=O)N1CCCC1C(=O)NC(Cc1c[nH]c2ccccc12)C(=O)NC(CCCNC(=N)N)C(=O)NC(CCCNC(=N)N)C(N)=O` (stereo not given), the growth with HCT-15 colon was 106%; with HT29 colon, 83.5%; in the experiment with SNB-75 CNS it was 105%; with SNB-19 CNS, 106%; with U251 CNS, 112%; in the experiment on PC-3 prostate, 91.7%. Besides, the growth is 104% in the experiment with SK-MEL-5 melanoma; 102% in the experiment with UACC-62 melanoma; 98.5% in the experiment with LOX IMVI melanoma; 114% in the experiment with SK-MEL-28 melanoma; 108% in the experiment on SK-MEL-2 melanoma; 104% in the experiment on EKVX NSCLC. In addition, the growth in the experiment on SN12C renal was 101%; in the experiment with UO-31 renal it was 68.1%; with TK-10 renal it was 124%; in the experiment with ACHN renal, 98%; with CAKI-1 renal it was 90.4%; with A498 renal it was 130%. Also, the growth with CCRF-CEM leukemia is -58.7% (active); in the experiment with MOLT-4 leukemia, -28.2% (active).

As for `c1ccc2cc(Cn3cc[n+](Cc4ccc5ccccc5c4)c3)ccc2c1`, the growth in the experiment on HCT-15 colon is 91.2%; with HT29 colon, -31% (active); in the experiment on SNB-75 CNS it was 19.3%; in the experiment with SNB-19 CNS, 29.8%; with U251 CNS, 21.8%; in the experiment with PC-3 prostate it was 15.4%. The growth in the experiment with SK-MEL-5 melanoma was -46.4% (active); in the experiment on UACC-62 melanoma it was 10.3%; in the experiment on LOX IMVI melanoma, 37.5%; in the experiment on SK-MEL-28 melanoma it was 20.3%; in the experiment with SK-MEL-2 melanoma it was -11.5% (active); in the experiment with EKVX NSCLC it was 51.7%. The growth was 18.2% in the experiment on SN12C renal; 70.6% in the experiment with UO-31 renal; 8.12% (active) in the experiment with TK-10 renal; 90.6% in the experiment on ACHN renal; 96% in the experiment on CAKI-1 renal; 75.9% in the experiment with A498 renal. For the same compound, the growth with CCRF-CEM leukemia is 21.7%; in the experiment on MOLT-4 leukemia it was 25%.

Regarding `COc1ccc(C(=O)/C=C/c2ccc(C)cc2)cc1S(N)(=O)=O`, the growth in the experiment on HCT-15 colon was 22.8%; in the experiment with HT29 colon it was 45.7%; with SNB-75 CNS, 82.7%; in the experiment with SNB-19 CNS, 14.5%; with U251 CNS, 17.1%; in the experiment with PC-3 prostate, 50.4%. The growth was 82.2% in the experiment on SK-MEL-5 melanoma; 61.2% in the experiment on UACC-62 melanoma; 28.8% with LOX IMVI melanoma; 98.1% in the experiment on SK-MEL-28 melanoma; 87.1% in the experiment on SK-MEL-2 melanoma; 81% with EKVX NSCLC. The growth in the experiment on SN12C renal is 6.38% (active); in the experiment with UO-31 renal, 37.4%; in the experiment on TK-10 renal, 73.1%; in the experiment on ACHN renal, 55.8%; in the experiment on CAKI-1 renal, 73.6%; in the experiment with A498 renal, 82.7%. Further, the growth in the experiment with CCRF-CEM leukemia is 23.7%; in the experiment with MOLT-4 leukemia it was 15.9%.

On to `C#CCOC(=O)C(N)CSSCC(N)C(=O)O` (stereo not given), for which the growth was 108% in the experiment with HCT-15 colon; 102% in the experiment on HT29 colon; 76.1% in the experiment on SNB-75 CNS; 103% in the experiment with SNB-19 CNS; 105% with U251 CNS; 91.6% with PC-3 prostate. Moreover, the growth in the experiment with SK-MEL-5 melanoma was 105%; in the experiment on UACC-62 melanoma it was 98%; in the experiment on LOX IMVI melanoma, 98.7%; with SK-MEL-28 melanoma it was 96.4%; in the experiment with SK-MEL-2 melanoma it was 89.2%; with EKVX NSCLC, 102%. Besides, the growth in the experiment on SN12C renal is 105%; in the experiment on UO-31 renal, 83.5%; in the experiment on TK-10 renal it was 100%; in the experiment on ACHN renal, 91.7%; with CAKI-1 renal, 90.7%; in the experiment on A498 renal, 116%. For the same compound, the growth in the experiment on CCRF-CEM leukemia was 99.4%; in the experiment with MOLT-4 leukemia, 102%.

Take `C=C(C)[C@@H]1CC[C@]2(COCCCNCCCN)CC[C@]3(C)[C@H](CC[C@@H]4[C@@]5(C)CC[C@H](OCCCN)C(C)(C)[C@@H]5CC[C@]43C)[C@@H]12`: the growth is -88.4% (active) in the experiment on HCT-15 colon; -79.7% (active) in the experiment on HT29 colon; 10.1% with SNB-75 CNS; -78.3% (active) with SNB-19 CNS; -94.3% (active) in the experiment with U251 CNS; -10% (active) in the experiment on PC-3 prostate. Also, the growth is 67.2% in the experiment with SK-MEL-5 melanoma; -88.1% (active) in the experiment with UACC-62 melanoma; -93.8% (active) in the experiment with LOX IMVI melanoma; 16.1% in the experiment with SK-MEL-28 melanoma; 92.6% with SK-MEL-2 melanoma; 47.6% in the experiment on EKVX NSCLC. Besides, the growth was -83.1% (active) in the experiment on SN12C renal; 38.9% in the experiment on UO-31 renal; -10.4% (active) in the experiment with TK-10 renal; -72.4% (active) with ACHN renal; 51.9% in the experiment with CAKI-1 renal; 90.3% with A498 renal. The growth with CCRF-CEM leukemia was -37.8% (active); in the experiment with MOLT-4 leukemia, -15.6% (active).

Turning to `CCCCCCC/C=N/NC(=O)c1ccc(-n2cc(-c3ccccc3)nn2)cc1`, the growth in the experiment on HCT-15 colon is 73.6%; with HT29 colon it was 101%; with SNB-75 CNS it was 86.3%; in the experiment on SNB-19 CNS, 100%; in the experiment with U251 CNS it was 98.3%; in the experiment with PC-3 prostate it was 74.8%. The growth with SK-MEL-5 melanoma is 94.9%; in the experiment on UACC-62 melanoma, 61.9%; in the experiment with LOX IMVI melanoma, 59.5%; in the experiment with SK-MEL-28 melanoma it was 98.3%; in the experiment with SK-MEL-2 melanoma, 98.9%; in the experiment with EKVX NSCLC, 90.5%. The growth in the experiment on SN12C renal is 93.4%; in the experiment with UO-31 renal it was 71%; in the experiment with TK-10 renal, 110%; in the experiment on ACHN renal, 79.1%; with CAKI-1 renal, 75.8%; in the experiment on A498 renal it was 90.1%. Moreover, the growth in the experiment with CCRF-CEM leukemia was 86.3%; in the experiment with MOLT-4 leukemia it was 85.9%.

Consider `CCN1C(=O)N(CC)C2C1NC(=S)N2/N=C/C=C/c1cccs1` (stereo not given), for which the growth in the experiment with HCT-15 colon was 15.5%; in the experiment on HT29 colon it was 5.58% (active); with SNB-75 CNS, 1.94% (active); with SNB-19 CNS, 27%; in the experiment with U251 CNS, 18.4%; in the experiment with PC-3 prostate, 35.2%. Also, the growth is 23.4% with SK-MEL-5 melanoma; 24.5% in the experiment with UACC-62 melanoma; 26.7% with LOX IMVI melanoma; 49.2% in the experiment on SK-MEL-28 melanoma; 64.1% with SK-MEL-2 melanoma; 55.1% in the experiment on EKVX NSCLC. The growth with SN12C renal was 30.2%; in the experiment on UO-31 renal, 44.9%; in the experiment with TK-10 renal, 70.3%; in the experiment with ACHN renal, 42.4%; with CAKI-1 renal, 36.5%; in the experiment with A498 renal, 18.4%. Moreover, the growth is 12.1% in the experiment on CCRF-CEM leukemia and 20.4% in the experiment on MOLT-4 leukemia.
